Shown are actives, neighbours in structure and some others; about 2.8% of the full set was active somewhere.
POLI inh: qHTS for Inhibitors of Polymerase Iota | DNA polymerase iota (Homo sapiens), Q9UNA4 | Pol iota fluorescent replication assay, 10 min | Potency, µM (doses to about 115 µM), most hits filed as inhibitors | 390,000 tested, 1% active
Target sequence (Q9UNA4 whole entry, looked up): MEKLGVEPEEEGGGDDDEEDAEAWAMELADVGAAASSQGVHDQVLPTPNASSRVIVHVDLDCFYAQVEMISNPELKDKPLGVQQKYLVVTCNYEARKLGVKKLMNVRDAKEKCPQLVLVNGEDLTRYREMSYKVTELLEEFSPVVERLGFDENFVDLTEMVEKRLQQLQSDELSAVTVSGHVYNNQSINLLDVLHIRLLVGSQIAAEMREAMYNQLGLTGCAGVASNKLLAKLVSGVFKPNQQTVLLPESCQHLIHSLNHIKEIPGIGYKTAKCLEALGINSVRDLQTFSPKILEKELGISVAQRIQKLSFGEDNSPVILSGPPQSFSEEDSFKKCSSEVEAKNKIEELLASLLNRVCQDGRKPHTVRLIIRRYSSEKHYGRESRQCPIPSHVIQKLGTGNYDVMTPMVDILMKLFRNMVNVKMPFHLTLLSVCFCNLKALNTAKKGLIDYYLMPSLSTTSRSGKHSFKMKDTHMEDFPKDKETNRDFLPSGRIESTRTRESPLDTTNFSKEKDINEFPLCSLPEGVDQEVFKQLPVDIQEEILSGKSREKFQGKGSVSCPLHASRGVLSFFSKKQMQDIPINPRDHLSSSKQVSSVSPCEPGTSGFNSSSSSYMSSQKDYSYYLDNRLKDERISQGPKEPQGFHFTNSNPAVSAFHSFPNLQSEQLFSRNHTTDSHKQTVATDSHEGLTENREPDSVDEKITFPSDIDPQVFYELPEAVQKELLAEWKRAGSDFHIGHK
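Fluorescent replication assay read twice, at 0 min and 10 min after adding 50 nM (final) substrate. Enzyme (10 nM) and compounds were first incubated 15 min at room temperature; enzyme-free buffer wells were negative controls.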
POLK inh: qHTS for Inhibitors of Polymerase Kappa; DNA polymerase kappa (Homo sapiens), Q9UBT6; purified Pol kappa, fluorescent DNA synthesis assay, 10 min; Potency, µM (titrated, usually from 107 µM), usual class: inhibitors; 400,000 tested, 0.53% active; AID 588579, 2011
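10 nM Pol kappa was preincubated with compounds for 15 min at room temperature. Reaction started with 50 nM (final) substrate. Fluorescence read kinetically at 0 and 10 min.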
POLH inh: qHTS for Inhibitors of Polymerase Eta | 390,000 tested, 1.2% active | recombinant Pol eta, fluorescent DNA replication assay | AID 588591, 2011 | Potency, µM (doses to about 114 µM), most hits filed as inhibitors | DNA polymerase eta (Homo sapiens), Q9Y253
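Pol eta (10 nM) was preincubated with compounds for 15 min at room temperature, after which fluorescent replication substrate (50 nM final) was added to start the reaction. Fluorescence was read kinetically at 0 and 10 min.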
WRN inhibitor: qHTS for Inhibitors of WRN Helicase | Bifunctional 3'-5' exonuclease/ATP-dependent helicase WRN (Homo sapiens), Q14191 | WRN helicase unwinding, fluorescent forked duplex, kinetic | Potency, µM (series often up to 114 µM), usual class: inhibitors | 360,000 tested, 0.46% active; also: nearly all actives have a fitted effect of over 55% in size
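Kinetic red-fluorescence monitoring (525/598 nm) tracks WRN helicase activity after 100 nM fluorophore-quencher forked duplex and 2 mM ATP are added to 20 nM enzyme pretreated 15 min at room temperature with compound.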
POLB inh: qHTS Assay for Inhibitors of DNA Polymerase Beta. AID 485314, 2010. Pol beta primer extension/strand displacement, fluorescence kinetic. Potency, µM (highest dose often 114 µM), actives largely listed as inhibitors. 340,000 tested, 1.3% active
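Curves were derived by four-parameter Hill fits of normalized qHTS data. The kinetic fluorescent primer-extension read was taken at 0 and 10 min after 50 nM substrate, following a 15 min room-temperature preincubation of 10 nM enzyme with compounds.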
PI5P4K alpha inh: qHTS for Inhibitors of phosphatidylinositol 5-phosphate 4-kinase (PI5P4K); max response, %; AID 652105, 2013; 330,000 tested, 1.2% active; PI5P4Kalpha enzyme, ADP-Glo luminescence, 60 min; stronger effect = lower value; active = max response of -50% or lower; inconclusive = between -30% and -50%; inactive = -30% or higher; also: value at the top dose of about 77 µM
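Reactions run in 0.038 M HEPES pH 7.4, 0.28 mM EGTA, 0.1% CHAPS and 5% DMSO, with PI5P4Kalpha, substrate, compound and 5 microM ATP final, one hour at room temperature. Readout is ADP-Glo luminescence.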
Hits are given with their value; . = inactive; ? = inconclusive; / = no result given; ! = repeats disagree; [ ] = another dose, or the depositor's remark. Unless noted, calls follow the shape of the dose curve; as a rule, active = well fitted curve in the direction sought with a large enough effect; inconclusive = small, poorly fitted or top-dose-only effect, or another doubt; inactive = no such curve, though single readings can be large; an effect the other way counts as inactive or inconclusive.

SMILES | POLI inh | POLK inh | POLH inh | WRN inhibitor | POLB inh | PI5P4K alpha inh
Cc1ccc(NC2=CC(=O)C(=O)c3ccccc32)cc1 | 11µM | . | 79µM | . | ? | /
Cc1cccc(NC(=O)c2cn(-c3ccccc3)nc2-c2ccccc2)c1C | . | . | . | / | . | /
Cc1cc2c(c(=O)n1-c1ccccc1)C1O[C@](c3ccsc3)(Cc3cc(C#N)ccc31)O2 | / | / | / | / | 8.9µM | /
O=C(NC1CCSC1=O)c1cccc(C(=O)NC2CCSC2=O)c1 (stereo unspecified) | ? | . | ? | . | 50µM | .
O=[N+]([O-])c1c(Nc2ccccc2O)cc(Cl)c2nonc12 | 11.2µM | . | 44.7µM | ? | 17.8µM | ?
Cc1nc(Oc2ccccc2C)c2oc3ccccc3c2n1 | . | . | . | / | . | /
CN(C)S(=O)(=O)c1cccc(-c2nn(-c3ccccc3)cc2/C=C(\C#N)c2nc3ccccc3[nH]2)c1 | . | . | . | . | . | .
Cc1ccc(NC(=O)COc2cccc(/C=C3\SC(=S)N(CCC(=O)O)C3=O)c2)cc1Cl | 50µM | 79µM | 45µM | .[11.6 µM] | ? | .
Cc1ccccc1OCC(=O)OCC(=O)NCc1ccco1 | . | . | . | . | / | .
Cc1ccc(C(=O)NCCNS(=O)(=O)c2ccccc2[N+](=O)[O-])cc1 | . | . | . | . | . | .
COc1ccc(CCNC(=O)CCCCn2c(=O)c3ccccc3n(Cc3ccc(Cl)cc3)c2=O)cc1OC | . | . | . | / | . | /
COc1ccc(-n2c(COc3cccc4ccccc34)nnc2SC(C)C(=O)O)cc1 (stereo unspecified) | . | . | . | . | . | -96.9
CC(C)CCNC(=O)NC(=O)COC(=O)/C=C/c1cc(Br)ccc1F | . | . | . | ? | . | -62
O=C(N/N=C/c1coc2ccccc2c1=O)c1cc(O)cc(O)c1 | . | . | . | . | . | -54
CCN(CC)c1ccc(C(=O)NCc2ccc3c(c2)CCN3C(=O)c2ccccc2)cc1 | . | . | . | / | . | /
COc1cccc(CNC(=O)CCc2c(C)c3cc4c(C)coc4c(C)c3oc2=O)c1 | ? | . | ? | / | 25µM | /
CSC1=N/C(=C\c2ccc(Br)o2)C(=O)S1 | 7.1µM | 32µM | 8.9µM | ? | 40µM | .
CCN1CCN(c2cc(C)c3cc(NC(=O)c4ccc(OC)c(OC)c4)ccc3n2)CC1 | ? | ? | ? | . | 8.91µM | .
COc1ccc(NC(=O)COc2ccc(/C=C/c3cc[n+](C)cc3)cc2OC)cc1 | ? | . | . | . | ? | .
COc1ccccc1N=c1oc2cc(O)ccc2cc1C(N)=O | . | . | . | ? | . | -71
COc1ccc(C2c3c(oc4ccc(F)cc4c3=O)C(=O)N2Cc2ccc3c(c2)OCO3)cc1 (stereo unspecified) | . | . | . | / | . | /
CC(=O)Nc1nc(-c2ccccc2)cc(-c2ccco2)c1C#N | . | . | . | . | / | .
Cc1cc(C)cc(NC(=O)Cn2nnc(C(=O)NCc3ccccc3Cl)c2N)c1 | ? | . | . | . | . | .
CCCn1c(SCC(=O)NC(=O)NCc2ccco2)n[nH]c1=O | / | / | / | / | 14µM | /
O=C(/C=C/c1ccccc1Cl)c1cccnc1 | 39.8µM | . | . | ? | . | .
SMILES | POLI inh | POLK inh | POLH inh | WRN inhibitor | POLB inh | PI5P4K alpha inh
CCCCNS(=O)(=O)c1ccc2nc(SCC(=O)Nc3ccccc3)[nH]c2c1 | . | . | . | . | . | .
O=[N+]([O-])c1ccc(/C=N/NC(=S)Nc2ccccc2F)o1 | . | . | . | . | . | -61
COc1ccccc1C(NC(C)=O)c1cc(Cl)c2cccnc2c1O (stereo unspecified) | . | . | . | . | . | .
CC(=O)c1ccc2c3c(cccc13)C(=O)N(CCc1ccccc1)C2=O | ? | ? | 28.2µM | .[11.6 µM] | 31.6µM | .
CN1CCN(c2ccc(CNC(=O)c3ccc(-c4ccc(F)c(F)c4)c4ccoc34)cc2)CC1 | / | / | / | . | / | .
CC(C)[C@H](NC(=O)N1c2ccccc2NC(=O)[C@@H]1C(C)C)C(=O)N[C@@H](Cc1c[nH]c2ccccc12)C(=O)O | . | . | . | . | . | .
C[C@@H]1CN(S(=O)C(C)(C)C)[C@@H](CCO)/C1=C\c1ccccc1 (stereo partly specified) | . | . | . | . | / | .
N#C/C(C(=O)Nc1ccc(Cl)cc1)=C(/S)Nc1ccccc1 | . | . | ? | . | . | -87
Cc1c(N=Cc2cc(Br)cc(Br)c2O)cccc1C(=O)O | ? | . | ? | ? | . | -58
COC(=O)c1cc(C(=O)OC)n(Cc2ccc(C)cc2)c1C | ? | ? | 35µM | .[11.6 µM] | . | .
COC1=C(c2ccccc2)C(=O)c2ccccc2C1=O | ? | . | . | . | . | .
O=C1CCCc2c1cc(-c1ccccc1)n2-c1ccc(O)cc1 | . | . | . | . | . | ?
CCOC(=O)C1CCN(S(=O)(=O)c2ccc3c(c2)CC(=O)N3C)CC1 | 14.1µM | . | ? | . | . | .
Cc1cc(C)c(NC(=O)CN2C(=O)c3cccnc3Oc3ccc(C)cc32)c(C)c1 | 89µM | . | . | / | ? | /
O=c1cc(-c2ccccc2)n2c(SCc3c(F)cccc3Cl)nnc2[nH]1 | . | . | . | / | . | /
C=C(CN(C)C)C(=O)c1ccc(C)cc1C | ? | . | . | 18µM | / | .
COC(=O)CC1=NN(c2ccccc2)C(=O)/C1=C\c1ccc(OC)cc1 | . | . | . | 50µM | . | .
O=C1NC(=O)/C(=C/c2cccc(O)c2)N1 | . | . | . | . | . | -64
CCOc1ccc(/C=C/C2=Cc3c(sc(NC(=O)CSc4n[nH]c(N)n4)c3C#N)C(C)(C)C2)cc1 | ? | . | . | 44.7µM | . | /
CCOC(=O)C(=C1Nc2ccccc2N1)n1c(-c2ccco2)nc2ccccc21 | / | / | / | . | / | -66
CCOC(=O)c1c(-n2c(C)cc(C=O)c2C)sc2c1CCCC2 | . | . | . | . | . | /
CCn1c(SCC(=O)Nc2oc(-c3ccccc3)c(-c3ccccc3)c2C#N)nnc1-c1ccncc1 | ? | ? | 71µM | .[11.6 µM] | . | .
N#Cc1c(N)n(-c2ccccc2N)c2nc3ccccc3nc12 | . | . | ? | . | . | .
COc1ccc2c(c1)O/C(=C\c1ccccc1C)C2=O | . | . | . | . | . | .
Nc1ccc2nc(-c3ccccc3)[nH]c2c1 | . | . | . | . | . | .
CC(C)Cc1nnc(NC(=O)c2ccc3c(c2)NC(=O)C(C)S3)s1 (stereo unspecified) | . | . | . | . | / | .

Source: PubChem
